Columns and labels:
Experiment in all cases: PBM binding z-score (relative to random genomic background probes); higher = stronger binding; sequences stand for … in GC…GCGATTGACAGCGTAGAATGAAGG
[1] = test system: PPARg:RXRa IVT, anti-PPARg (NR concentration 270 nM, RXRa partner concentration 90 nM)
Procedure, shortened: (§1)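 Ligand-free nuclear receptor dimers were applied to custom Agilent 4×180K protein-binding microarrays whose double-stranded probes carried direct-repeat seeds, single-nucleotide variants, half-site ablations and random human genomic background sequences in 34-nt variable regions. Incubation lasted 1 h. Binding z-scores were computed against the random background probes from regression-normalized fluorescence.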

[2] = test system: PPARg DBDmut:RXRa IVT, anti-PPARg (DBD mutation: PPARg1 K132A/R137A, NR concentration 270 nM, RXRa partner concentration 90 nM)
Procedure, shortened: as §1

[3] = test system: PPARg DBDmut IVT, anti-PPARg (DBD mutation: PPARg1 K132A/R137A, NR concentration 270 nM)
Procedure, shortened: as §1

[4] = test system: PPARg homodimer (NR concentration 180 nM)
Procedure, shortened: as §1

[5] = test system: PXR:RXRa (NR concentration 270 nM, RXRa partner concentration 90 nM)
Procedure, shortened: as §1

[6] = test system: PXR homodimer (NR concentration 270 nM)
Procedure, shortened: as §1

[7] = test system: RARa:RXR (NR concentration 270 nM, RXRa partner concentration 90 nM)
Procedure, shortened: as §1

[8] = test system: RARa homodimer (NR concentration 270 nM)
Procedure, shortened: as §1

[9] = test system: RARb:RXRa (NR concentration 270 nM, RXRa partner concentration 90 nM)
Procedure, shortened: as §1

[10] = test system: RARb homodimer (NR concentration 270 nM)
Procedure, shortened: as §1

Sequence	PBM binding z-score [1]	PBM binding z-score [2]	PBM binding z-score [3]	PBM binding z-score [4]	PBM binding z-score [5]	PBM binding z-score [6]	PBM binding z-score [7]	PBM binding z-score [8]	PBM binding z-score [9]	PBM binding z-score [10]
TAGCCTAGGGCATTCAGGGGCCAGTATAGAAAGC	0.75	-0.631	-1.01	-0.114	-0.0151	-0.113	0.405	-0.803	1.42	1.35
CGAACTAGGTCAAGGCCAGTGAATCTCCGCACGC	8.42	3.5	2.31	1.99	1.35	-0.029	2.32	0.0978	4.11	3.35
TAGCCTAGGTCATGCGGCCCAGTATAGTGTCGGC	2.78	-0.45	-0.404	0.605	1.27	-0.926	2.1	-0.495	3.72	2.78
TCTTGTAGGTCAATAGAGGTTAAGAAAGTGCGCT	7.76	2.66	2.4	2.69	5.67	0.719	4.2	1.13	4.09	3.81
CGAACAAGGTCATTGACAGGACAGTGAATAGTAA	4.81	1.05	0.903	2.11	4.12	1.79	4.28	1.42	5	3.92
CCTCGGAGGACAACAGGAGGTCATAGCTGCCAGA	0.613	-0.597	-1.12	1.63	3.72	1.1	3.52	0.48	2.93	3.71
CGTCCAAGGTCATAGGGGGTCAGTGAAGACAGAT	5.56	5.09	6.03	6.75	6.98	6.58	7.02	4.01	5.56	5.51
CCTACTGGGCCTAAGGTCATTGATTCCAATGCTC	3.86	-0.629	-0.793	2.07	3.7	1.98	3.54	0.174	3.15	3.54
AGAATGAGGTCATTAAGATCAGGGAATTGCGGTC	6.13	2.24	0.816	3.54	5.46	5.08	5.31	0.745	4.79	3.96
TACCCTAGGTCATTCAGGGGCCAGTATAGAAAGC	3.23	-0.205	0.64	2.57	2.68	0.936	3.65	0.569	4.13	3.8
ACTCGGAGGACAAAGGTCAGGGCTACGCCAGTGA	3.76	0.115	-0.434	4.95	4.18	0.463	5.81	1.53	4.69	4.65
ATATGTAGGTTAGCTGAGGTCATTCAGACTAGGC	6.48	2.26	1.4	3.04	6.68	6.09	4.95	1.7	3.34	4.04
TCTCGGAGGACACAAAGGTCAGAGCTTTCCAGAG	2.39	-0.467	-0.672	2.65	4.46	3.76	4.59	1.37	4.22	4.77
AGAATGGGGTTACCAAAGATCAGGGAAACGCTTG	4.08	1.57	1.15	1.96	3.04	0.0687	3.76	-0.368	2.18	1.08
CCAACTGGGCCAAAAAGGTCATTGATGCCGATAA	3.89	-0.199	-0.68	2.84	4.6	3	4.65	1.31	3.94	4.36
CCTTACGGGTCCCTCCAGGTTATAGCATCGGAGT	-0.601	-1.12	-1.29	0.547	0.139	-0.00641	0.181	-0.487	0.0941	0.0845
CCTACTGGGCCAAAAAGTTCATTGATGCCGATAA	2.64	-1.13	-0.236	1.35	2.98	9.58	1.23	0.294	2.24	2.64
CGTCCAAGGTCAATGCTAGATCAGTGAAAGCATT	3.17	-0.125	0.742	2.99	3.36	0.745	3.86	1.18	4.94	3.73
TAGCCTAGGTCATTCAGGGGCAAGTATAGAAAGC	3.07	0.118	0.778	1.7	5.54	0.783	3.46	0.682	3.81	3.46
CGAACTAGGTCAAGGACAGTAAATCTCCGCACGC	7.98	5.28	4.25	3.13	1.1	0.317	2.19	0.685	3.67	2.91
CGAACTAGGTCATTGACAGGACAATGAATAGTAA	8.41	3.96	1.94	1.77	2.07	0.487	2.45	0.188	3.77	2.88
TCTTGTAGATCGATAGAGGTTAAGAAAGTGCGCT	0.198	0.295	0.641	0.199	2.67	0.241	1.23	0.262	0.661	0.946
TCTCGGAGGAAACGAAAGGTCAGAGCTCGACATC	0.961	-0.0511	-0.298	2.23	3.7	0.181	4.48	1.31	3.73	4.28
TTACCAAGGTGAAAGGTCGTTGCTGCACGCCTTG	5.07	0.655	0.268	1.88	3.88	0.364	5.58	-0.419	3.14	2.59

From the supplement of paper PMC6555819
